For four compounds, AC50 and outcome results are on record in PubChem BioAssay (EPA / NIEHS).

The target of experiment [1] is Sodium channel protein type 1 subunit alpha (Rattus norvegicus) (UniProt P04774). Kind of experiment: NVS_IC_rNaCh_site2: NovaScreen (NVS) Ion Channel Assay for rat Sodium Channel, Site 2 (NaCh) (AID 2283322).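 Note: hit means loss of radioligand binding signal relative to DMSO so AC50 marks displacement.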 The method in brief: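 Initial duplicate single-point testing at 25 uM, followed by concentration-response runs for actives. Binding of radioligand to rat forebrain membranes quantified after 1 h via filter-based radiodetection.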

The target in experiment [2] is guinea pig Sigma Receptor, Non-selective Binding, SIGMAR1 (gene 100135589) (UniProt Q60492). Kind of experiment: NVS_OR_gSIGMA_NonSelective: NovaScreen (NVS) Nuclear Receptor Binding Assay for guinea pig Sigma Receptor, Non-selective Binding (AID 2283367). The method in brief: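 Guinea pig brain membrane sigma sites were labelled with a radioligand, and bound radioactivity was counted after filtration 1 h post-dose. Compounds were screened at 25 uM in duplicate, then retested as concentration series when active.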

Experiment [3] has as its system guinea pig Dopamine Transporter (DAT), gene 100714898. Kind of experiment: NVS_TR_gDAT: NovaScreen (NVS) Transporter Assay for guinea pig Dopamine Transporter (DAT) (AID 2283369).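 Note: active compounds lower bound radioligand signal relative to DMSO.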 In short, it runs like this:
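Guinea pig striatal membranes, cell-free radioligand binding with filter-based scintillation counting, read 2 h after dosing. Loss of signal versus DMSO baseline; single-concentration primary (25 uM) then concentration-response up to 50 uM.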

Experiment [4] can be described thus: CCTE_Shafer_MEA_dev_bursting_electrodes_number: CCTE's Neural Network Formation Assay for Number of Bursting Electrodes, Shafer Lab (AID 2284043). The method in brief: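 Number of electrodes reaching ≥1 burst every 2 min was recorded at DIV 5, 7, 9 and 12 and collapsed as trapezoidal area under the curve. Cultures were rat cortical neurons on MEA plates, dosed continuously from plating with medium and treatment refreshed on DIV 5 and 9.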

The nature of experiment [5]: CCTE_Shafer_MEA_acute_AB: CCTE's Alamar Blue Assay for Cytotoxicity in the Neural Acute Assay, Shafer Lab (AID 2284069).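 Note: active compounds lower the viability signal compared with DMSO wells.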 The method in brief: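 Read-out: resazurin fluorescence (ex 544, em 590 nm) after CTB reagent at 1:6 dilution in fresh media. Cells: primary rat cortical neuron networks, DIV 13 or 15, chemically exposed on MEA plates; DMSO as negative control/baseline.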
Background: Resazurin is reduced to fluorescent resorufin, in cell work by metabolically active cells.

Experiment [6] is described as follows: CCTE_Shafer_MEA_dev_AB: CCTE's Alamar Blue Assay for Cytotoxicity in the Neural Network Formation Assay, Shafer Lab (AID 2284083).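 Note: resazurin reduction fluorescence as viability of cultured neurons; twelve days of exposure from plating with re-dosing on DIV 5 and 9.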 In short, it runs like this: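 Rat cortical primary cultures, 1.5 x 10^5 cells/well on MEA; continuous compound exposure over 12 days of network development, re-dosed with full medium change DIV 5 and 9. Alamar Blue fluorescence; loss of signal = cytotoxicity vs DMSO baseline.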

A short description of experiment [7]: IUF_NPC1b_proliferation_BrdU_72hr: Leibniz Research Institute for Environmental Medicine (IUF) 72-hour Neural Progenitor Cell Bromodeoxyuridine (BrdU) Proliferation Assay (NPC1b) (AID 2284207; active = hit-call score of the fitted dose curve at least 0.9, where 1 is the maximum; inactive = score below 0.9). In short, it runs like this:
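Human fetal cortex-derived (GW 16-19) neural progenitor spheres, 0.25-0.35 mm, one per well in EGF/FGF proliferation medium, exposed to compound for 72 h at 37C, pH 7.2-7.6. BrdU incorporation over the final 16 h read by luminescence ELISA, relative to DMSO.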

The nature of experiment [8]: IUF_NPC1a_proliferation_area_72hr: Leibniz Research Institute for Environmental Medicine (IUF) 72-hour Neural Progenitor Cell Proliferation Area Assay (NPC1a) (AID 2284208; active = hit-call score of the fitted dose curve at least 0.9, where 1 is the maximum; inactive = score below 0.9). In short, it runs like this: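 Single 0.25–0.35 mm human fetal neural progenitor spheres in proliferation medium with EGF and FGF, exposed 72 h from plating without renewal at 37C, pH 7.2-7.6. Sphere area growth measured by automated phase-contrast imaging, relative to DMSO.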

Experiment [9] in a line: IUF_NPC1_viability_72hr: Viability Assessment at 72 hours in the Leibniz Research Institute for Environmental Medicine (IUF) Neural Progenitor Cell Proliferation Assay (NPC1) (AID 2284209; active = hit-call score of the fitted dose curve at least 0.9, where 1 is the maximum; inactive = score below 0.9). In short, it runs like this: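 Three-day continuous exposure of human neural progenitor spheres under EGF/FGF-driven proliferation; cell viability scored by alamar blue signal versus DMSO.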

Experiment [10] in a line: CCTE_Mundy_HCI_hNP1_CellTiter: CCTE's Cell Titer-Glo 2 Assay in human neuroprogenitor cells for Viability, Mundy Lab (AID 2284241). The method in brief: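 Human neural progenitor cells (hNP1, WA09-derived) were plated on poly-L-ornithine/laminin and grown 40 to 44 hours at 37 °C, 5% CO2 before chemical addition. Twenty-four hours later, ATP was measured by CellTiter-Glo luminescence; loss of signal versus DMSO indicates reduced viability.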
In general terms: In ATP-based viability assays light output follows the ATP content of the culture.

Experiment [11] in a line: IUF_NPC2c_oligodendrocyte_migration_120hr: Leibniz Research Institute for Environmental Medicine (IUF) 120-hour Neural Progenitor Cell Migration Assay for Oligodendrocyte Migration (NPC2c) (AID 2284297; active = hit-call score of the fitted dose curve at least 0.9, where 1 is the maximum; inactive = score below 0.9;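 note: O4-positive oligodendrocyte migration distance divided by radial glia migration distance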). In short, it runs like this: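 Human fetal neural progenitor spheres (0.3 mm) are plated on poly-D-lysine/laminin in N2 differentiation medium and exposed for 120 h, with half-medium renewal at day 3. Oligodendrocyte (O4+) migration distance comes from ICC imaging, normalised to radial glia migration.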

A short description of experiment [12]: IUF_NPC2a_radial_glia_migration_120hr: Leibniz Research Institute for Environmental Medicine (IUF) 120-hour Neural Progenitor Cell Migration Assay for Radial Glia Migration (NPC2a) (AID 2284298; active = hit-call score of the fitted dose curve at least 0.9, where 1 is the maximum; inactive = score below 0.9). In short, it runs like this: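 Human fetal-cortex neural progenitor spheres (0.3 mm) plated on poly-D-lysine/laminin in N2 differentiation medium, exposed 120 h at 37C with half-medium renewal at day 3. Radial glia migration distance (um) measured from Hoechst-stained nuclei images; DMSO baseline.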

Experiment [13] is described as follows: IUF_NPC2a_radial_glia_migration_72hr: Leibniz Research Institute for Environmental Medicine (IUF) 72-hour Neural Progenitor Cell Migration Assay for Radial Glia Migration (NPC2a) (AID 2284299; active = hit-call score of the fitted dose curve at least 0.9, where 1 is the maximum; inactive = score below 0.9). In short, it runs like this:
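Spheres of human primary neural progenitors migrate on poly-D-lysine/laminin under compound exposure at 37C, 5% CO2. The 72 h radial glia migration distance comes from brightfield images, measured manually.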

The nature of experiment [14]: IUF_NPC2b_neuronal_migration_120hr: Leibniz Research Institute for Environmental Medicine (IUF) 120-hour Neural Progenitor Cell Migration Assay for Neuron Migration (NPC2b) (AID 2284300; active = hit-call score of the fitted dose curve at least 0.9, where 1 is the maximum; inactive = score below 0.9). The method in brief:
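0.3 mm hNPC spheres on poly-D-lysine/laminin in N2 differentiation medium exposed 120 h, half-medium refresh day 3; 7 concentrations, DMSO max 0.1%. Neuron (TUBB3) distance from sphere core by ICC imaging, normalised to radial glia migration.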

Experiment [15] in a line: IUF_NPC3_neuronal_differentiation_120hr: Leibniz Research Institute for Environmental Medicine (IUF) 120-hour Neuronal Differentiation Assay (NPC3) (AID 2284301; active = hit-call score of the fitted dose curve at least 0.9, where 1 is the maximum; inactive = score below 0.9). In short, it runs like this: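 Value is percent TUBB3-positive neurons among Hoechst-stained nuclei in the migration area, scored by trained CNN after 120 h differentiation. Primary hNPC spheres on poly-D-lysine/laminin, N2 medium, continuous dosing from day 0, half-refeed day 3; DMSO reference.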

Experiment [16] can be described thus: IUF_NPC4_neurite_length_120hr: Leibniz Research Institute for Environmental Medicine (IUF) 120-hour Neuronal Morphology Assay for Neurite Length (NPC4) (AID 2284302; active = hit-call score of the fitted dose curve at least 0.9, where 1 is the maximum; inactive = score below 0.9). In short, it runs like this: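 Neurite length, the mean in um across TUBB3-stained neurons, is derived by skeletonization of high-content images after 120 h differentiation. Compound exposure, 7 concentrations plus solvent control, ran from plating of hNPC spheres on poly-D-lysine/laminin, with medium half-replaced on day 3.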

Experiment [17] in a line: IUF_NPC5_oligodendrocyte_differentiation_120hr: Leibniz Research Institute for Environmental Medicine (IUF) 120-hour Oligodendrocyte Differentiation Assay (NPC5) (AID 2284304).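 Note: primary human fetal neural progenitor spheres plated to migrate and differentiate; share of O4-positive cells among Hoechst nuclei found by CNN image analysis.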 The method in brief:
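Human fetal neural progenitor spheres (0.3 mm) plated on poly-D-lysine/laminin in N2 differentiation medium and exposed for 120 h at 7 concentrations, with half-medium renewal at day 3. O4-positive cells identified by CNN, expressed as percent of Hoechst nuclei.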

A short description of experiment [18]: IUF_NPC4_neurite_area_120hr: Leibniz Research Institute for Environmental Medicine (IUF) 120-hour Neuronal Morphology Assay for Neurite Area (NPC4) (AID 2284305). The method in brief: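 Neurite area (pixels, nuclei excluded) of TUBB3-positive neurons from hNPC spheres differentiating 5 days under continuous exposure at 37 C, 5% CO2. High-content imaging; loss of signal versus DMSO control across 7 concentrations.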

A short description of experiment [19]: IUF_NPC2-5_cytotoxicity_72hr: Cytotoxicity Assessment at 72 hours in the Leibniz Research Institute for Environmental Medicine (IUF) Neural Progenitor Cell Migration and Differentiation Assay for Cytotoxicity (NPC2-5) (AID 2284306).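 Note: LDH release into supernatant measured by resorufin fluorescence marking membrane damage.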 The method in brief:
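Membrane-integrity cytotoxicity at 72 h, read as LDH-driven resorufin fluorescence in supernatant. hNPC spheres from fetal cortex differentiate on coated plates in N2 medium, 37C, 5% CO2; seven serial compound concentrations plus solvent control (DMSO ≤0.1%).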

The nature of experiment [20]: IUF_NPC2-5_cytotoxicity_120hr: Cytotoxicity Assessment at 120 hours in the Leibniz Research Institute for Environmental Medicine (IUF) Neural Progenitor Cell Migration and Differentiation Assay (NPC2-5) (AID 2284307). In short, it runs like this: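 Human fetal (GW 16-19) neural progenitor spheres (0.3 mm) plated on poly-D-lysine/laminin in N2 differentiation medium, exposed 120 h with half-medium renewal at day 3; 7 concentrations plus solvent control, DMSO ≤0.1%. LDH release in supernatant read by resorufin fluorescence.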

Usually AC50 stands for the midpoint of the concentration-response curve, whichever way the signal moves.

Inconclusive results are not listed. Activity calls are given as the source filed them. Rule for the calls, unless noted: active = hit-call score of the fitted dose curve at least 0.9, where 1 is the maximum; inconclusive = response in the unintended direction; inactive = score below 0.9.

guinea pig Sigma Receptor, Non-selective Binding, SIGMAR1 (gene 100135589), sequence (Q60492 whole entry, looked up): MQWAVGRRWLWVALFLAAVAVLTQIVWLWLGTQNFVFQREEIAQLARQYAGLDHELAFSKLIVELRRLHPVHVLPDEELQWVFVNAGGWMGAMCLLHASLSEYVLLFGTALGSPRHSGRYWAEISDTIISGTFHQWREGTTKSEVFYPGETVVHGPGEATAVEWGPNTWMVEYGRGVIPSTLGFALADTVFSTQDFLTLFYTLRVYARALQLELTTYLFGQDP

For the compound `CN(C)CCC(c1ccc(Cl)cc1)c1ccccn1` (stereo not given), the AC50 in [1] is 3.21 µM (active); in experiment [2], 3.14 µM (active); in experiment [3], 3.05 µM (active). The result in experiment [4], in experiment [5], in [6], in experiment [7], in [8] and in [9] was inactive. In addition, the call in experiment [10], in experiment [11], in experiment [12], in [13], in experiment [14] and in [15] was inactive. The call in [16], in [17], in [18], in experiment [19] and in experiment [20] was inactive.

With `CCCCCCCCCCCCCCCCCC[N+](C)(C)C`, in [2], the AC50 was 2.61 µM (active).

Regarding `NC(N)=Nc1nc(CSCCC(N)=NS(N)(=O)=O)cs1`, the compound was called inactive in [4], in [5], in [6], in [7], in [8] and in experiment [9]. Also, the outcome in experiment [10], in [11], in experiment [12], in experiment [13], in experiment [14] and in experiment [15] was inactive. The compound was classed as inactive in experiment [16], in [17], in experiment [18], in experiment [19] and in experiment [20].

Consider `O=C(C(=O)c1ccccc1)c1ccccc1`, for which the outcome in [1] was inactive. For the same compound, in [3], the AC50 is 3.77 µM (active).
